Data from publication PMC5540273 (PLoS ONE, 2017).

Columns and labels:
Conditions in all cases: concentration: 1 μM,replicates: in singlicate; n = 1
FGFR1 = test system: FGFR1
FGFR2 = test system: FGFR2
FGFR3 = test system: FGFR3
FGFR4 = test system: FGFR4
FGR = test system: FGR
FLT1 = test system: FLT1
FLT3-autoinhibited = test system: FLT3-autoinhibited
FLT3 = test system: FLT3
FLT4 = test system: FLT4
FRK = test system: FRK
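Further: KINOMEscan kinase panel screen.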

SMILES	%Inh (FGFR1) [%]	%Inh (FGFR2) [%]	%Inh (FGFR3) [%]	%Inh (FGFR4) [%]	%Inh (FGR) [%]	%Inh (FLT1) [%]	%Inh (FLT3-autoinhibited) [%]	%Inh (FLT3) [%]	%Inh (FLT4) [%]	%Inh (FRK) [%]
CCN1CCN(CCCC(=O)Nc2n[nH]c3nc(-c4ccc(O)cc4)c(Br)cc23)CC1 [SB-731579]	0	0	0	0	0	0	0	61	0	0
CN(c1ccccc1CNc1nc(Nc2ccc3c(c2)CC(=O)N3)ncc1C(F)(F)F)S(C)(=O)=O	68	64	47	11	37	53	19	99.5	85	54
FC(F)(F)c1cc(Br)cc(Nc2nccc(-c3cnn4ncccc34)n2)c1 [GW810578]	4	0	0	77	16	30	70	95.7	6	0
O=c1[nH]cc(-c2ccc(O)cc2)c2sc(-c3ccncc3)cc12 [GSK1033723]	0	0	16	13	21	9	0	0	1	0
O=C(NOCC1CC1)c1cc(Br)c(F)c(F)c1Nc1ccc(I)cc1Cl	0	1	0	0	0	0	0	0	0	0
COc1cc2c(Nc3ccc(NC(=O)c4ccccc4)cc3)ncnc2cc1OCCCN1CCOCC1 [GSK301329]	0	0	6	0	35	26	0	35	5	7
Cn1cc(-c2cccc3c(N)c(C(N)=O)nnc23)cn1	25	2	12	9	9	0	30	27	15	2
C[C@@H]1CNc2c(sc3ccc4nc(-c5ccncc5)ccc4c23)C(=O)N1	9	0	0	26	40	3	0	0	4	10
Cc1ccc2c(-c3ccnc(Nc4ccc(C(F)(F)F)cc4)n3)cnn2n1 [GW819776]	5	0	0	6	4	0	0	59	0	20
COc1cc(Nc2nccc(N3CCC(NC(=O)c4cccc(C#N)c4)C3)n2)cc(OC)c1OC (stereo not shown) [GSK1379751]	0	0	5	7	37	0	0	44	11	0
CS(=O)(=O)c1cccc(CNc2nc(Nc3ccc4c(c3)[C@@H]3C[C@@H]4CNC3=O)ncc2C(F)(F)F)c1	86	85	73	92.1	31	94.4	75	99.6	99.4	0
O=C1NCCc2[nH]c(-c3ccncc3)cc21	0	4	10	0	20	6	12	0	0	0
COc1cccc(CNC(=O)NC2CCN(c3ccnc(Nc4cc(OC)c(OC)c(OC)c4)n3)C2)c1 (stereo not shown) [GSK1379765]	0	49	23	2	18	26	14	47	23	21
C[C@@H](Oc1cc(-n2cnc3cc(-c4ccncc4)ccc32)sc1C(N)=O)c1ccccc1Cl [GSK479719]	46	57	71	34	40	54	24	97.3	97.1	15
CCOC(=O)N1CCC(n2cnc(-c3ccc(F)cc3)c2-c2ccnc(N)n2)CC1 [SB-219952]	0	12	12	0	0	33	14	24	0	2
COc1ccc(Nc2nccc(N3CCC(NC(=O)c4cccc(C#N)c4)C3)n2)cc1 (stereo not shown) [GSK1379730]	13	19	4	6	0	24	0	18	22	0
